# Tests used:
# Test in all cases: PBM binding z-score (relative to random genomic background probes); higher = stronger binding; sequences stand for … in GC…GCGATTGACAGCGTAGAATGAAGG
# [1] = tested on: PPARg:RXRa DBDmut IVT, anti-RXR (DBD mutation: RXRa K156A/R161A, NR concentration 270 nM, RXRa partner concentration 90 nM)
# In short: (§1)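 Ligand-free nuclear receptor dimers were applied to custom Agilent 4×180K protein-binding microarrays whose double-stranded probes carried direct-repeat seeds, single-nucleotide variants, half-site ablations and random human genomic background sequences in 34-nt variable regions. Incubation lasted 1 h. Binding z-scores were computed against the random background probes from regression-normalized fluorescence.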
# [2] = tested on: PPARg:RXRa IVT, anti-PPARg (NR concentration 270 nM, RXRa partner concentration 90 nM)
# In short: as §1
# [3] = tested on: PPARg DBDmut:RXRa IVT, anti-PPARg (DBD mutation: PPARg1 K132A/R137A, NR concentration 270 nM, RXRa partner concentration 90 nM)
# In short: as §1
# [4] = tested on: PPARg DBDmut IVT, anti-PPARg (DBD mutation: PPARg1 K132A/R137A, NR concentration 270 nM)
# In short: as §1
# [5] = tested on: PPARg homodimer (NR concentration 180 nM)
# In short: as §1
# [6] = tested on: PXR:RXRa (NR concentration 270 nM, RXRa partner concentration 90 nM)
# In short: as §1
# [7] = tested on: PXR homodimer (NR concentration 270 nM)
# In short: as §1
# [8] = tested on: RARa:RXR (NR concentration 270 nM, RXRa partner concentration 90 nM)
# In short: as §1
# [9] = tested on: RARa homodimer (NR concentration 270 nM)
# In short: as §1
# [10] = tested on: RARb:RXRa (NR concentration 270 nM, RXRa partner concentration 90 nM)
# In short: as §1
Sequence,PBM binding z-score [1],PBM binding z-score [2],PBM binding z-score [3],PBM binding z-score [4],PBM binding z-score [5],PBM binding z-score [6],PBM binding z-score [7],PBM binding z-score [8],PBM binding z-score [9],PBM binding z-score [10]
TAGCCTAGGCCAGATCGGGCCAGTATACGCTATA,-0.93,-0.678,-0.211,-0.658,-1.06,-0.946,-0.923,-0.593,-1.1,-0.396
CGTCCAAGGTCAGAGACGTCAGTGAATGCCGAGT,2.2,1.74,-0.306,-0.0249,1.43,2.14,0.599,2.75,0.197,4.37
CCTCGGAGGCCAACAGGAGGTCAGAGCTGCCAGA,-0.0138,0.518,-0.818,-1.87,1.58,2.35,0.122,2.83,0.23,2.98
TCATATAGGTAAATGCTAGGTGACAGTCCGATCT,4.18,3.05,1.51,0.754,0.369,0.559,0.133,0.861,0.862,0.403
TGGATGAGGTTATAAGATCAGGGAACGTTGCAAA,-0.0803,0.649,0.558,0.341,0.81,0.986,0.518,1.34,0.465,1.25
CCTACTGGGCCAAAGGTCATTGAATCCAATGCTC,5.12,6.72,-0.082,0.0276,3.57,5.26,1.68,5.79,0.758,4.52
TCGAGTAGGTTAGTCGGCGCATTCAGCCAACATA,1.73,0.854,-1.61,-1.56,-0.687,-0.463,-0.787,-0.68,-0.479,-0.141
CCGAGTGGGGCATAAGGTTACCATAAGCCAGCCC,2.28,2.81,-1.47,-1.33,0.587,0.569,-0.243,1.27,-0.802,1.35
TCTGGTAGATCAAGCAGGTTAAGAAAGCCTGAGT,1.17,-0.178,-0.408,-0.683,-0.462,0.159,0.156,0.213,-0.519,-0.0969
CCGACTGGGGCAAGGTTAGCATAACGCACAGCCA,2.73,2.99,-1.11,-0.288,0.409,-0.179,-0.316,-0.0446,-0.606,1.22
TCATATAGGTAAATGCTTGGTGAAAGTCCGATCT,4.12,2.04,1.15,1.07,0.653,0.501,0.156,0.651,1.11,0.221
GCTCGGAGGACAAGGTCAGAGTTTTGTCCGTAGA,0.207,0.996,-0.873,-1.18,0.43,1.95,0.373,2.23,-0.47,3.46
TGAATGAGGTTAAAGATCAAGGAACGTGGCGTCG,1.88,3.3,0.538,0.468,0.301,2.23,-0.137,3.64,0.0967,2.11
CAAACTAGGTCAACGGAAGGTCAAAGTCCGCATG,8.48,8.61,4.8,2.05,7.1,5.74,2.3,7.48,2.65,5.04
AATACACGGTCACTAGGCCAGAGTAGGTACGAAT,2.08,3.87,1.22,1.13,0.988,0.0441,-0.0687,0.462,0.429,2.77
ATCGAAAGGTCGAGGTGAATATAGAGAAAGGGAA,0.454,2.9,1.3,0.685,1.72,2.6,0.39,3.39,1.13,4.2
TTACCAAGGAGAAAGGTCGTTGATGCACGCCTTG,0.0947,0.908,0.246,0.131,0.653,1.82,-0.00641,2.12,-0.114,1.5
TCGAGTAGGTTAGGGGCATTCGGAATGGCGTCGA,1.94,1.69,-0.634,-0.223,0.203,0.507,-0.0899,0.497,-0.724,1.09
CCTAGCAGGCCAATCTCGGTCACTCAAGGCTTGA,1.96,1.29,-0.633,-1.57,0.0271,-0.17,-0.412,0.0359,-0.713,1.34
CGTCCAAGGTCAAGGTTAGTGAAAGAGACTCGAA,3.18,3.79,0.923,0.146,2.5,3.81,0.691,4.34,0.992,5.07
CAAACTAGGTCAAAGGTCAAAGTGGAGCCAACCA,8.72,9.15,3.29,1.05,7.6,7.01,2.04,8.86,5.25,5.8
TCATATAGGTAAAGGTTAAAGTCGAACGATATGA,3.98,4.07,1.37,1.86,1.53,2.1,0.481,3.21,1.26,2.67
CAAACTAGGGCACAGAGGTCAAAGTCCGTGCGTA,7.7,7.94,4.77,2.72,4.24,6.12,8.42,6.5,1.61,4.41
